RGS4-Gao reg: modulators of RGS4 binding to Galphao, primary screen, biochemical, multiplexed bead flow cytometry; AID 1415, 2008; actives 0.33% (n = 220,000); actives lie on both sides; binding response (% of control), % at 10 µM; in the data active = binding response below about 49% or above about 150%; inactive = in between;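 note: fluorescent Galphao activated with aluminum fluoride binding bead-coupled RGS4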
Target sequence (P09471 whole entry, looked up): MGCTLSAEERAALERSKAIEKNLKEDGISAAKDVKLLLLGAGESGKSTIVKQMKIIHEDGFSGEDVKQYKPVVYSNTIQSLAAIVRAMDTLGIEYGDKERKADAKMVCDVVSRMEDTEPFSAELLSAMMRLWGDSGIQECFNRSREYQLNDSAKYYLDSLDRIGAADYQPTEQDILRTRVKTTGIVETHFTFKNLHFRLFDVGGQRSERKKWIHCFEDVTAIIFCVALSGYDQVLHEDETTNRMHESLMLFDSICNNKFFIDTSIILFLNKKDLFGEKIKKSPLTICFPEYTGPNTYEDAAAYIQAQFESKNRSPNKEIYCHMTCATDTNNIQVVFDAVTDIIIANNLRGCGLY
RGS7-Gao reg: RGS7-Galphao binding modulators, primary screen, biochemical, multiplexed bead flow cytometry; Guanine nucleotide-binding protein G(o) subunit alpha (Homo sapiens), P09471; actives lie on both sides; binding response (% of control), % at 10 µM; actives 0.35% (n = 220,000); in the data active = binding response below about 49% or above about 150%; inconclusive = no clear call, values can overlap the other calls; inactive = in between;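 note: fluorescent Galphao held in activated GDP-AlF4 state binding bead-coupled RGS7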
Avidin bead fluor: green autofluorescence of compounds with avidin beads – biophysical, 488/530 nm, flow cytometry, artefact control, profiling panel | compound fluorescence 488/530 nm; stronger effect = higher value | fluorescence (KMESF) at 10 µM | actives 0.38% (n = 220,000) | AID 1775, 2009; in the data active = fluorescence above about 47
RGS16-Gao: modulators of RGS16 binding to Galphao, primary screen, biochemical, human proteins, multiplexed bead flow cytometry. bead-based flow cytometry RGS16-Galphao binding, fluorescence; actives lie on both sides. AID 1441, 2008. binding response (% of control), % at 10 µM. Regulator of G-protein signaling 16 (Homo sapiens) + Guanine nucleotide-binding protein …. actives 0.38% (n = 220,000);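 note: Galphao activated by GDP with aluminum fluoride before binding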
Target sequence (O15492 whole entry, looked up): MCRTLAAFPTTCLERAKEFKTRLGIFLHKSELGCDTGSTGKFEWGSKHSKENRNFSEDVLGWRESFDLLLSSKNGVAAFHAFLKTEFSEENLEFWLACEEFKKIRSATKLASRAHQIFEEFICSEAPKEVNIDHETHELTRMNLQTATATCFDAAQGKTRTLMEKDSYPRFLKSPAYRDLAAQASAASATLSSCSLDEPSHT
Target sequence (P09471 whole entry, looked up): as the sequence (P09471 whole entry, looked up) above
RGS8-Gao: RGS8-Galphao binding modulators, primary screen, biochemical, multiplexed bead flow cytometry; Guanine nucleotide-binding protein G(o) subunit alpha (Homo sapiens), P09471; actives lie on both sides; response (percent of control binding), % at 10 µM; actives 0.34% (n = 220,000); AID 1423, 2008; in the data active = response below about 60% or above about 140%; inactive = in between;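 note: Galphao activated as the GDP aluminium fluoride complex binding bead-coupled RGS8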
GSH bead fluor: compound fluorescence on glutathione beads, profiling panel, artefact control, biophysical, 488/530 nm, flow cytometry; GSH beads flow cytometry, compound fluorescence 488/530 nm; stronger effect = higher value; fluorescence (KMESF) at 10 µM; actives 0.25% (n = 190,000); in the data active = fluorescence above about 89;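 note: glutathione beads carrying GST-tagged Bcl family fusion proteins plus one bare bead set; values are compound well signal with DMSO vehicle wells as background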
RGS4-Gao HTS: modulators of RGS–Galpha-o binding, primary screen, biochemical, multiplexed beads, flow cytometry, RGS4/7/8/16/19 | shares compounds with RGS16-Gao | multiplexed bead flow cytometry | RGS4–Galpha-o binding response, % at 10 µM | actives 99% (n = 1,600);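 note: fluorescently labeled Galpha-o bound to GDP with aluminium fluoride binding biotinylated RGS beads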
Biotin-avidin: disruption of biotin probe capture by avidin, counter-screen for RGS protein interaction modulators, biochemical, flow cytometry, bead-based; 1,700 tested, under 10 active; streptavidin beads, fluorescein-biotin binding; inhibition, % at 10 µM; shares compounds with RGS16-Gao;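 active = inhibition above 50%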;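 note: median green fluorescence of gated singlet beads compared with DMSO control wells; 0% = DMSO wells and 100% = complete loss of bead fluorescence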
RGS8-Gao confirm: RGS8-Galphao binding modulators, confirmation, biochemical, multiplexed bead flow cytometry, single concentration; actives 3% (n = 1,700); binding response (% of control), % at 10 µM; AID 1836, 2009; shares compounds with RGS16-Gao; bead-based flow cytometry RGS8-Galphao binding, fluorescence; actives lie on both sides; in the data active = binding response below about 72% or above about 130%; inactive = in between;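 note: Galphao activated as GDP AlF4 complex before binding bead RGS8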
RGS7-Gao confirm: RGS7-Galphao binding modulators, confirmation, biochemical, multiplexed bead flow cytometry, single concentration; AID 1837, 2009; shares compounds with RGS16-Gao; actives 7.8% (n = 1,700); bead-based flow cytometry RGS7-Galphao binding; actives lie on both sides; response (percent of control binding), % at 10 µM; in the data active = response below about 75% or above about 130%; inactive = in between;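 note: fluorescent Galphao activated with GDP and aluminum fluoride binding bead-coupled RGS7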
RGS16-Gao single: modulators of RGS16-Galphao protein binding, confirmation, biochemical, single concentration, multiplexed bead flow cytometry; shares compounds with RGS16-Gao; bead-based flow cytometry; actives lie on both sides; response (% of control binding), % at 10 µM; actives 4% (n = 1,700); AID 1838, 2009; in the data active = response below about 74% or above about 130%; inactive = in between;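 note: Galphao activated as the GDP aluminium fluoride complex binding bead-coupled RGS16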
RGS4-Gao confirm: modulators of RGS4-Galphao protein binding, confirmation, biochemical, single concentration, multiplexed bead flow cytometry | AID 1840, 2009 | shares compounds with RGS16-Gao | actives lie on both sides | actives 4% (n = 1,700) | binding response (% of control), % at 10 µM; in the data active = binding response below about 74% or above about 130%; inactive = in between
RGS19-Gao conf: regulators of RGS19-Galphao binding, confirmation, biochemical, single point, multiplexed bead flow cytometry; shares compounds with RGS16-Gao; bead-based flow cytometry RGS19-Galphao binding; actives lie on both sides; response (percent of control binding), % at 10 µM; actives 5% (n = 1,700); in the data active = response below about 50% or above about 160%; inactive = in between;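 note: 100% = no compound control and 0% = blank background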
* marks the source's active call; other numbers are inactive results; [ ] = remark or other dose. A selection: hits, their analogues and other compounds. The true share with any hit is near 1.2%. Unless noted, the rule behind the calls is not given here.

Results for Cc1ccc(OCCN2C(=O)c3ccccc3C2=O)cc1 ?
RGS4-Gao reg: 92; RGS7-Gao reg: 91; Avidin bead fluor: 18; RGS16-Gao: 94; RGS8-Gao: 91; GSH bead fluor: 13

What do the screens show for `CN1CCN(C2=C(Cl)C(=O)C(c3cnc(N4CCCCC4)s3)=C(Cl)C2=O)CC1`?
RGS4-Gao reg: 70; RGS7-Gao reg: 76; Avidin bead fluor: 2; RGS16-Gao: 14*; RGS8-Gao: 64; GSH bead fluor: 34; RGS4-Gao HTS: 70*; Biotin-avidin: 0; RGS8-Gao confirm: 27*; RGS7-Gao confirm: 18*; RGS16-Gao single: -8.3*; RGS4-Gao confirm: 63*; RGS19-Gao conf: -8.1*

How did CC(C)(C)c1ccc(C(=O)NNc2cc(N3CCCCC3)nc(N3CCCCC3)n2)cc1 do in these assays?
RGS4-Gao reg: 842*[activator]; RGS7-Gao reg: 643*[activator]; Avidin bead fluor: 175*; RGS16-Gao: 560*[activator]; RGS8-Gao: 173*[activator]; GSH bead fluor: 119*; Biotin-avidin: 1; RGS8-Gao confirm: 105; RGS7-Gao confirm: 113; RGS16-Gao single: 104; RGS4-Gao confirm: 108; RGS19-Gao conf: 100

How did CC(C)C1Oc2cc3oc(=O)ccc3cc2C1=O (configuration not stated) do in these assays?
RGS4-Gao reg: 56; RGS7-Gao reg: 50; Avidin bead fluor: 4; RGS16-Gao: 5.7*; RGS8-Gao: 57*; GSH bead fluor: 23; RGS4-Gao HTS: 56*; Biotin-avidin: -1; RGS8-Gao confirm: 107; RGS7-Gao confirm: 105; RGS16-Gao single: 106; RGS4-Gao confirm: 103; RGS19-Gao conf: 98

How did CCCCNC(=O)CN(CCc1ccccc1)S(C)(=O)=O do in these assays?
RGS4-Gao reg: 169*[activator]; RGS7-Gao reg: 133; Avidin bead fluor: 23; RGS16-Gao: 149; RGS8-Gao: 108; GSH bead fluor: 12; Biotin-avidin: inactive; RGS8-Gao confirm: 107; RGS7-Gao confirm: 118; RGS16-Gao single: 110; RGS4-Gao confirm: 114; RGS19-Gao conf: 109

Results for COc1ccc(C)cc1NC(=O)Nc1ccccc1 ?
RGS4-Gao reg: 104; RGS7-Gao reg: 104; Avidin bead fluor: 13; RGS16-Gao: 98; RGS8-Gao: 101; GSH bead fluor: 57

Results for Cc1ccc(CN2CCSc3ccc(C(=O)NCc4cccnc4)cc32)cc1 ?
RGS4-Gao reg: 96; RGS7-Gao reg: inconclusive; Avidin bead fluor: 8; RGS16-Gao: 93; RGS8-Gao: 98; GSH bead fluor: 13

Results for COc1ccc(CNC(=O)CCSCc2cccc(Cl)c2)cc1 ?
RGS4-Gao reg: 157*[activator]; RGS7-Gao reg: 177*[activator]; Avidin bead fluor: 92*; RGS16-Gao: 188; RGS8-Gao: 106; GSH bead fluor: 16; Biotin-avidin: -3; RGS8-Gao confirm: 98; RGS7-Gao confirm: 94; RGS16-Gao single: 98; RGS4-Gao confirm: 97; RGS19-Gao conf: 97

What do the screens show for `CCOC(=O)c1c(NC(=O)Cn2cnc([N+](=O)[O-])n2)sc2c1CCCC2`?
RGS4-Gao reg: 98; RGS7-Gao reg: 103; Avidin bead fluor: 9; RGS16-Gao: 91; RGS8-Gao: 99; GSH bead fluor: 11

What do the screens show for `C=CCN1C(=O)C2(NC(=O)c3ccccc3N2)c2ccccc21` (configuration not stated)?
RGS4-Gao reg: 123; RGS7-Gao reg: 270*[activator]; Avidin bead fluor: 164*; RGS16-Gao: 104; RGS8-Gao: 89; GSH bead fluor: 22; RGS4-Gao HTS: 123*; Biotin-avidin: 0; RGS8-Gao confirm: 102; RGS7-Gao confirm: 99; RGS16-Gao single: 98; RGS4-Gao confirm: 101; RGS19-Gao conf: 103

Results for COCCN1Cc2cccc(C(=O)NCc3ccc4c(c3)OCO4)c2C1=O ?
RGS4-Gao reg: 89; RGS7-Gao reg: 92; Avidin bead fluor: 6; RGS16-Gao: 20*; RGS8-Gao: 70; GSH bead fluor: 22; RGS4-Gao HTS: 89*; Biotin-avidin: 1; RGS8-Gao confirm: 106; RGS7-Gao confirm: 99; RGS16-Gao single: 109; RGS4-Gao confirm: 103; RGS19-Gao conf: 106

Results for O=C(NCc1ccc(Cl)cc1)C(=O)NCC1OCCN1C(=O)c1cccs1 (configuration not stated) ?
RGS4-Gao reg: 99; RGS7-Gao reg: 96; Avidin bead fluor: 15; RGS16-Gao: 97; RGS8-Gao: 100; GSH bead fluor: 16

How did CCOC(=O)C1CCCN(c2c(N3CCN(C)CC3)c(=O)c2=O)C1 (configuration not stated) do in these assays?
RGS4-Gao reg: 103; RGS7-Gao reg: 115; Avidin bead fluor: 17; RGS16-Gao: 110; RGS8-Gao: 110; GSH bead fluor: 26

Screening results from PubChem BioAssay.
